Biological target: FAM181B
Experiment: pooled miR-30 sensor sort-seq; sequence = guide strand
Details: shRNA
Also: reference of the scale not given here.

Row | Sequence | sensor-assay potency score (higher = more potent)
1 | TTGTTTTAACACTTGAGGTTGT | 0.449
2 | TTTTGTTTTAACACTTGAGGTT | 0.0361
3 | TCATCGTCCTCGAAACAGCAGC | -1.07
4 | TAAATACACTGACCTTCGCTGA | -0.839
5 | TTTGTTTTAACACTTGAGGTTG | -0.289
6 | TACACTAAATACACTGACCTTC | -0.096
7 | TTCTTGACTCCTCTGGTCCAGT | -0.871
8 | TTGTGATTAAACAATCCCCAAC | -1.56
9 | TTGATGTTGCTGGACGCCGAGT | -1.34
10 | TTGGTTTCTTGACTCCTCTGGT | 0.637
11 | TGAAGCTGAGTAGATCGCGGGT | -0.406
12 | TTCACCTTCCGCTTCGACTTGC | 0.326

Biological target: FAM194A
Experiment: as above
Details: shRNA

Row | Sequence | sensor-assay potency score (higher = more potent)
13 | TTCTCTAAGAGCTCATTCCTGA | -0.231
14 | TTTAGTTTCGACTCTTCTGGAT | 0.0335
15 | TTAGTTTCGACTCTTCTGGATT | -1.18
16 | TTATATCTTGCTTTATACCAGA | -0.69
17 | TTGTCTTGTTCTAAGATGCGGA | -0.227
18 | TTTATCAGACAAATCTTGGAGC | -0.442
